Experimental data published in the supplement of paper PMC6522484.
Counter-ions that a name gives are not always drawn. ± gives the standard deviation of the averaged measurements.

Legend:
[1] = tested on: DLD1; assay: cell viability (CellTiter-Glo) relative to plate median (fraction of plate median); higher = more viable cells; conditions: 10 µM, treatment time 24 h
Method in brief: (§1)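 Colorectal cancer cell lines stably transduced with lentiviral TCF/Wnt firefly luciferase reporters (7TFP or TCF4/Wnt) were seeded in 384-well plates. 24 h later they received kinase inhibitor library compounds at a final 10 µM for 24 h. Parallel plates were read for firefly luciferase or CellTiterGlo luminescence on a Tecan F500 reader. Each well's signal was normalised to the plate median (webcellHTS2, additive, no log transformation), and the mean of two independent replicates is reported.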

[2] = tested on: HCT116; assay: as above; conditions: 10 µM; treatment time 24 h; reporter: TCF4/Wnt
Method in brief: as §1

[3] = tested on: SW480; assay: as above; conditions: 10 µM; treatment time 24 h; reporter: 7TFP
Method in brief: as §1

[4] = tested on: DLD1; assay: TCF/Wnt firefly luciferase reporter signal relative to plate median (fraction of plate median); higher = higher Wnt reporter signal; conditions: 10 µM, treatment time 24 h
Method in brief: as §1

[5] = tested on: HCT116; assay: as above; conditions: 10 µM; treatment time 24 h; reporter: TCF4/Wnt
Method in brief: as §1

[6] = tested on: SW480; assay: as above; conditions: 10 µM; treatment time 24 h; reporter: 7TFP
Method in brief: as §1

Compound	cell viability ([1]; reporter: 7TFP)	cell viability ([1]; reporter: TCF4/Wnt)	cell viability [2]	cell viability [3]	TCF/Wnt firefly luciferase reporter signal ([4]; reporter: 7TFP)	TCF/Wnt firefly luciferase reporter signal ([4]; reporter: TCF4/Wnt)	TCF/Wnt firefly luciferase reporter signal [5]	TCF/Wnt firefly luciferase reporter signal [6]
Cc1ccc(NC(=O)c2cccc(N(C)C)c2)cc1NC(=O)c1ccc(O)cc1	1.11 ± 0.16	1.095 ± 0.0071	1.23 ± 0.11	0.907 ± 0.033	1.07 ± 0.092	1.12 ± 0.014	1.04 ± 0.035	0.955 ± 0.092
CC(C)(C)c1cc(NC(=O)Nc2ccc(-c3cn4c(n3)sc3cc(OCCN5CCOCC5)ccc34)cc2)no1 [Quizartinib (AC220)]	0.994 ± 0.19	0.989 ± 0.086	1.15 ± 0.11	1.095 ± 0.0071	0.789 ± 0.4	1.04 ± 0.014	1.22 ± 0.18	1.26 ± 0.021
Clc1ccc(Nc2nnc(Cc3ccncc3)c3ccccc23)cc1 [Vatalanib dihydrochloride (PTK787)]	0.9675 ± 0.0021	0.978 ± 0.011	1.08 ± 0.13	0.925 ± 0.011	0.852 ± 0.038	0.965 ± 0.13	0.899 ± 0.11	0.957 ± 0.089
CC[C@H](Nc1ncnc2[nH]cnc12)c1nc2cccc(F)c2c(=O)n1-c1ccccc1	1.05 ± 0.14	0.999 ± 0.086	1.11 ± 0.042	0.996 ± 0.02	0.977 ± 0.089	0.788 ± 0.024	0.777 ± 0.3	0.751 ± 0.26
COc1cc(Nc2ncc(F)c(Nc3ccc4c(n3)N(COP(=O)(O)O)C(=O)C(C)(C)O4)n2)cc(OC)c1OC	0.895 ± 0.046	0.896 ± 0.073	0.8 ± 0.055	0.919 ± 0.028	0.86 ± 0.098	0.919 ± 0.089	2.02 ± 1.6	0.588 ± 0.28
CO[C@H]1C[C@@H]2CC[C@@H](C)[C@@](O)(O2)C(=O)C(=O)N2CCCC[C@H]2C(=O)O[C@H]([C@H](C)C[C@@H]2CC[C@@H](OC(=O)C(C)(CO)CO)[C@H](OC)C2)CC(=O)[C@H](C)/C=C(\C)[C@@H](O)[C@@H](OC)C(=O)[C@H](C)C[C@H](C)/C=C/C=C/C=C/1C [Temsirolimus (Torisel)]	1.135 ± 0.0071	1.115 ± 0.0071	1.125 ± 0.0071	0.934 ± 0.0028	1.08 ± 0.085	0.995 ± 0.078	1.165 ± 0.0071	0.951 ± 0.11
O=C(Cc1ccc(-c2ccc(OCCN3CCOCC3)cc2)cn1)NCc1ccccc1	0.891 ± 0.0014	1.005 ± 0.0071	0.745 ± 0.26	1.145 ± 0.0071	0.57 ± 0.038	0.908 ± 0.26	0.171 ± 0.0021	0.791 ± 0.047
COc1ccc(-c2cc3c(C)nc(N)nc3n([C@H]3CC[C@H](OCCO)CC3)c2=O)cn1	0.889 ± 0.028	0.944 ± 0.028	0.68 ± 0.15	1.1 ± 0.099	0.348 ± 0.096	0.533 ± 0.056	0.591 ± 0.039	0.725 ± 0.043
COc1ccc(-c2ccc3c(N4CCOCC4)nc(N4C[C@@H](C)O[C@@H](C)C4)nc3n2)cc1CO	0.938 ± 0.074	0.878 ± 0.041	0.842 ± 0.076	1.18 ± 0.021	0.392 ± 0.059	0.597 ± 0.019	0.432 ± 0.24	0.812 ± 0.29
CC[C@@H]1C(=O)N(C)c2cnc(Nc3ccc(C(=O)NC4CCN(C)CC4)cc3OC)nc2N1C1CCCC1	0.736 ± 0.16	0.863 ± 0.04	0.56 ± 0.13	0.897 ± 0.067	1.97 ± 0.2	2.25 ± 0.078	0.983 ± 0.93	1.36 ± 0.48
O=C(Nc1cc(C(F)(F)F)cc(C(F)(F)F)c1)c1cc(Cl)ccc1O	0.48 ± 0.1	0.618 ± 0.011	0.303 ± 0.12	0.477 ± 0.03	0.473 ± 0.11	1.47 ± 0.67	0.133 ± 0.072	0.3675 ± 0.0021
Cc1cc(C(=O)NOCCO)c(Nc2ccc(I)cc2F)n(C)c1=O	1.19 ± 0.042	1.15 ± 0.042	0.889 ± 0.075	1.105 ± 0.0071	1.635 ± 0.0071	1.58 ± 0.25	1.17 ± 0.13	1.89 ± 0.22
Cn1cnc2c(F)c(Nc3ccc(Br)cc3Cl)c(C(=O)NOCCO)cc21 [AZD6244 (Selumetinib)]	1.11 ± 0.042	1.08 ± 0.035	0.914 ± 0.066	1.125 ± 0.0071	1.45 ± 0.021	1.42 ± 0.16	0.99 ± 0.52	1.34 ± 0.72
Cc1[nH]c(/C=C2\C(=O)Nc3ccc(S(=O)(=O)N(C)c4cccc(Cl)c4)cc32)c(C)c1C(=O)N1CCN(C)CC1	1.13	1.04 ± 0.066	1.09 ± 0.13	1.06 ± 0.11	0.858 ± 0.37	0.954 ± 0.14	0.756 ± 0.098	0.964 ± 0.065
O=C1NC(=O)/C(=C/c2ccc(-c3ccc(F)cc3O)o2)S1	1.09 ± 0.092	1.21 ± 0.028	1.19 ± 0.092	1.04 ± 0.14	0.905 ± 0.13	1.34 ± 0.47	1.7 ± 0.71	1.41 ± 0.35
COc1cc(Nc2ncc3c(n2)-c2ccc(Cl)cc2C(c2c(F)cccc2OC)=NC3)ccc1C(=O)O [MLN8237 (Alisertib)]	0.987 ± 0.047	0.95 ± 0.067	0.954 ± 0.12	0.943 ± 0.014	1.08 ± 0.014	1.16 ± 0.16	1.01 ± 0.12	0.974 ± 0.066
C#Cc1cccc(Nc2ncnc3cc(OCCOC)c(OCCO)cc23)c1 [OSI-420 (Desmethyl Erlotinib)]	0.993 ± 0.038	0.954 ± 0.011	1.075 ± 0.0071	0.987 ± 0.047	0.826 ± 0.023	0.927 ± 0.12	0.465 ± 0.3	0.668 ± 0.39
COc1cc2nccc(Oc3ccc(NC(=O)C4(C(=O)Nc5ccc(F)cc5)CC4)cc3)c2cc1OC [XL-184 free base (Cabozantinib)]	1 ± 0.08	1.02 ± 0.05	1.095 ± 0.0071	0.9465 ± 0.0035	1.14 ± 0.14	0.846 ± 0.078	1.05 ± 0.23	1.03 ± 0.1
CS(=O)(=O)N1CCN(Cc2cc3nc(-c4cccc5[nH]ncc45)nc(N4CCOCC4)c3s2)CC1	0.998 ± 0.19	1.03 ± 0.05	1.08 ± 0.021	1 ± 0.035	0.93 ± 0.14	0.947 ± 0.16	1.16 ± 0.057	1.04 ± 0.075
CCCS(=O)(=O)Nc1ccc(F)c(C(=O)c2c[nH]c3ncc(Cl)cc23)c1F	1.03 ± 0.08	0.942 ± 0.074	1.12 ± 0.071	0.837 ± 0.013	0.775 ± 0.33	0.746 ± 0.1	1.05 ± 0.11	0.786 ± 0.067
Cc1ccc(Nc2nccc(N(C)c3ccc4c(C)n(C)nc4c3)n2)cc1S(N)(=O)=O [Pazopanib HCl]	1.11 ± 0.23	1.03 ± 0.073	1.065 ± 0.0071	0.846 ± 0.018	1.125 ± 0.0071	1.06 ± 0.19	1.14 ± 0.028	0.931 ± 0.087
O=c1cc(N2CCOCC2)oc2c(-c3cccc4c3sc3ccccc34)cccc12	1.01 ± 0.083	0.964 ± 0.052	1 ± 0.094	1.04 ± 0.014	1.19 ± 0.064	1.16 ± 0.17	1.73 ± 0.64	1.1 ± 0.042
